Measured values taken from PubChem BioAssay (NCATS).
Records with an inconclusive call do not appear. Active and inactive are the calls of the source. The call rests on the fitted dose curve; in most records, active means well fitted curve in the direction sought with a large enough effect; inconclusive means small, poorly fitted or top-dose-only effect, or another doubt; inactive means no such curve, though single readings can be large; an effect the other way counts as inactive or inconclusive.

Columns and labels:
[1] = target: Rap guanine nucleotide exchange factor 3 (Homo sapiens) (UniProt O95398); test: Confirmatory qHTS for agonist of cAMP-regulated guanine nucleotide exchange factor 3 (EPAC1) (AID 1645881); conditions: EPAC1 Rap1B BODIPY-GDP exchange fluorescence; series mostly up to 154 µM;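 further: EPAC1 catalysed release of BODIPY-GDP from Rap1B seen as fluorescence loss; 100% = effect of cAMP agonist control; nearly all actives have a fitted effect of over 75% in size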
[2] = target: Rap guanine nucleotide exchange factor 4 (Homo sapiens) (UniProt Q8WZA2); test: Confirmatory qHTS for agonist of cAMP-regulated guanine nucleotide exchange factor 4 (EPAC2) (AID 1645884); conditions: EPAC2 GEF activity, Rap1B-BODIPY-GDP fluorescence; series mostly up to 154 µM;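 further: nucleotide exchange releases bodipy-GDP from Rap1 and this lowers its fluorescence; on the % scale 0 is the no-effect control and ±100 the full control effect; nearly all actives have a fitted effect of over 65% in size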
[3] = target: Rap guanine nucleotide exchange factor 4 (Homo sapiens) (UniProt Q8WZA2); test: Confirmatory qHTS for antagonist of cAMP-regulated guanine nucleotide exchange factor 4 (EPAC2) (AID 1645885); conditions: EPAC2 Rap1B-BODIPY-GDP exchange fluorescence, biochemical; series mostly up to 12.7 µM; further: nearly all actives have a fitted effect of over 25% in size; further: potency means the concentration at half of the fitted maximal effect; on activity change, negative = inhibition: on the % scale 0 is the no-effect control and ±100 the full control effect
[4] = target: Rap guanine nucleotide exchange factor 3 (Homo sapiens) (UniProt O95398); test: Counterscreen qHTS for antagonist of cAMP-regulated guanine nucleotide exchange factor 3 (EPAC1) (AID 1645888); conditions: Rap1B-BODIPY-GDP nucleotide exchange, fluorescence; series mostly up to 154 µM;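 further: fluorescence loss as bound BODIPY-GDP is released from Rap1B; % of control where 0% means no effect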
Procedure, shortened: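 Rap1B-BODIPY-GDP 250 nM + GDP 50 uM; cpds 7-pt, final 9.74 nM–152 uM (activator mode) or from 7.32 nM upwards (inhibitor mode); RT; FI 480/540 nm at 5 and 30 min, then ± cAMP, reread.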

Chain of Rap guanine nucleotide exchange factor 3 (Homo sapiens) (O95398 whole entry, looked up): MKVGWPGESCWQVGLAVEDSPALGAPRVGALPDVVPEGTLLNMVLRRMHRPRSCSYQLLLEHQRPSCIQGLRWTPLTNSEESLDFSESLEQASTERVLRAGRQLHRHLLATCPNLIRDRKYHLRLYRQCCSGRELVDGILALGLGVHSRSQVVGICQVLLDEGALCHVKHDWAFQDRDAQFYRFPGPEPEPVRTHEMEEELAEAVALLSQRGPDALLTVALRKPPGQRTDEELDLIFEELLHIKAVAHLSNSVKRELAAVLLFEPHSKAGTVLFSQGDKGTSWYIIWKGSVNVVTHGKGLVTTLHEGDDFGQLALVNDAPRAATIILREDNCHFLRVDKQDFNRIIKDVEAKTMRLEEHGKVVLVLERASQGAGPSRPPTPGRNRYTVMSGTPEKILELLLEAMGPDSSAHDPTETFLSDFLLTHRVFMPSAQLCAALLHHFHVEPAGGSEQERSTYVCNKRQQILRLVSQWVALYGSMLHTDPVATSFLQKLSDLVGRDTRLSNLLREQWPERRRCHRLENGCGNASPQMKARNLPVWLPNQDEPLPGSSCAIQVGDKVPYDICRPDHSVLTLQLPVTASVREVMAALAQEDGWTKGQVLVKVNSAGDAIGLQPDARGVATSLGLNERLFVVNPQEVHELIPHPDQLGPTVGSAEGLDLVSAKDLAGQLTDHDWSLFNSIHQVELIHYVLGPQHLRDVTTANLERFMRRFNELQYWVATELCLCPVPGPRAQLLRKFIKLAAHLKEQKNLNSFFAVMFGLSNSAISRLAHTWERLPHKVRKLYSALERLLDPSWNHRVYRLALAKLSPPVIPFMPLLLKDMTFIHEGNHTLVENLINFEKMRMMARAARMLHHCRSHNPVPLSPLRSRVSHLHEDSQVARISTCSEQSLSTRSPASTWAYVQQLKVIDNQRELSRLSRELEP
Chain of Rap guanine nucleotide exchange factor 4 (Homo sapiens) (Q8WZA2 whole entry, looked up): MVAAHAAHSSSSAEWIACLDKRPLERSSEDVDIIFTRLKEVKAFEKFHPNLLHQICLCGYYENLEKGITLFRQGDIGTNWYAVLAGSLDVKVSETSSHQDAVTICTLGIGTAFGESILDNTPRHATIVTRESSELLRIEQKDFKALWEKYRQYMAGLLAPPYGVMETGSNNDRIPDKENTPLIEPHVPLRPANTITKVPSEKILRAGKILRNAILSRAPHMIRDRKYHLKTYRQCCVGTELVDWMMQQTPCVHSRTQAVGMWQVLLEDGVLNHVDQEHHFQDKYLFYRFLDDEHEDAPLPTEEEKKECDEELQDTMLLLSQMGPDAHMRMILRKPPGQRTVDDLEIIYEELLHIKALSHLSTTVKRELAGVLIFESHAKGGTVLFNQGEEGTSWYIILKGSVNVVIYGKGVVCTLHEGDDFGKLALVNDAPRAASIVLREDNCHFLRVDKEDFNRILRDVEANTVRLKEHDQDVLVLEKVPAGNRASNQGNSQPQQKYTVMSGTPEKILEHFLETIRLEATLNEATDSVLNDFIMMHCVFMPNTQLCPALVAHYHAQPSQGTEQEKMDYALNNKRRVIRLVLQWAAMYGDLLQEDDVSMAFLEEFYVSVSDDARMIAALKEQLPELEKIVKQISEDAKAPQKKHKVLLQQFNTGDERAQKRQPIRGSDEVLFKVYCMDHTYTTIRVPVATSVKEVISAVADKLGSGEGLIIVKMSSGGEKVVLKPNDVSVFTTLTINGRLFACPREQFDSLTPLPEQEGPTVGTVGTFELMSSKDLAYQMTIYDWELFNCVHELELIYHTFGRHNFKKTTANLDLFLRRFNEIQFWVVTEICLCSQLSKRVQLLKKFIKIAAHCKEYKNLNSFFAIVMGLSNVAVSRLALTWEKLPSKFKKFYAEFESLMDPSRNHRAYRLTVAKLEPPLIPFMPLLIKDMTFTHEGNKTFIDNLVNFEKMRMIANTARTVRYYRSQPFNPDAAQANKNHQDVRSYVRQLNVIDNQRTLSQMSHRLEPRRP

Cc1ccc(N(Cc2ccc([N+](=O)[O-])cc2)C(=O)c2ccco2)cc1
inactive: Potency [1] | Potency [2] | Potency [4]
active: Potency [3] 15.1 µM

O=C1CCCC2=C1C(c1ccc(O)c(O)c1)Nc1ccc3ccccc3c12 (configuration not stated)
inactive: Potency [1] | Potency [2] | Potency [3] | Potency [4]

CCc1ccc2c(c1)NC(=O)C2(C)Cc1ccc(Cl)s1 (configuration not stated)
inactive: Potency [1] | activation [2] 0.147% [at 17.1 µM, percent relative to cAMP agonist control] | Potency [3] | activity change, negative = inhibition [4] -21.9% [at 30.8 µM]

S=c1[nH]nc(-c2cc(-c3ccccc3)n[nH]2)n1/N=C/c1cccc(Cl)c1
inactive: Potency [1] | Potency [2] | Potency [3] | Potency [4]

COc1cc(NC(=O)c2cc3nc(-c4ccccc4)cc(-c4ccccc4)n3n2)cc(OC)c1OC
inactive: Potency [1] | Potency [2] | Potency [3] | Potency [4]

CCCC1=C(C(=O)OCC)C(c2ccco2)C(C#N)=C(N)O1 (configuration not stated)
inactive: Potency [1] | activation [2] 2.29% [at 17.1 µM, percent relative to cAMP agonist control] | Potency [3] | activity change, negative = inhibition [4] -11% [at 30.8 µM]

CCOc1cccc(CNc2ccc(O)cc2)c1OCc1ccc(Cl)cc1Cl
inactive: Potency [1] | Potency [2] | Potency [3] | Potency [4]

CC(=O)N1N=C(c2ccc(Cl)cc2)CC1c1ccc([N+](=O)[O-])cc1 (configuration not stated)
inactive: Potency [1] | activation [2] 7.36% [at 17.1 µM, percent relative to cAMP agonist control] | Potency [3] | activity change, negative = inhibition [4] 2.9% [at 30.8 µM]
